Results from PubChem BioAssay (NCI).
Several values for one entry are separate records, joined by “and”; a condition that tells them apart may be missing. Identical values can stand only once. Compounds without any hit were thinned out: in the full panel of roughly 83,000, 20% have a hit.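 Step 1: grow cells in 96-well plates. Step 2: add test compound at a single concentration. Step 3: incubate 48 h. Step 4: record percent growth.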 A number with no mark means an inactive call. Activity calls are given as the source filed them. The calls were made as follows: active = growth percent below 10; inactive = the rest.

System: HL-60(TB) leukemia
Test: NCI-60 one-dose screen, 48 h (100 = growth as untreated, 0 = no growth, -100 = all killed)
Conditions: 10 µM unless noted

Compound | growth
Cc1ccc(-c2cc(C(=O)N=Nc3c(O)[nH]c4ccc(F)cc34)c3ccccc3n2)cc1 | 88.4%
N#Cc1c(-c2ccc(F)cc2)nc(SCc2ccc(F)cc2)nc1N1CCOCC1 | 85%
O=c1[nH]c2ccccc2cc1COc1ccc(Nc2nccc(-c3ccc(Cl)cc3)n2)cc1 | 95%
COc1cc2cc(C(=O)N3C[C@@H](CCl)c4c3cc(OC(=O)N(C)CCSSCCN3CCOCC3)c3ccccc43)[nH]c2c(OC)c1OC | -39.6% (active)
CCOP(=O)(OCC)O[C@H]1CCC(=O)[C@@H]2[C@H]1[C@H]1C[C@@H]3[C@@]4(C)CCCC(C)(C(=O)OC)[C@@H]4CC[C@@]23C=C1C(C)C (some centres not stated) | 36.4%
Cc1ccc(Cc2cnc(NC(=O)c3ccc(/C=C4\SC(=S)N(C)C4=O)cc3)s2)cc1 | 18%
N/C(=N\c1nc2ccccc2s1)NC(=O)NCCCCCCO | 45.8%
O=C(Cc1c(-c2ccccc2[N+](=O)[O-])n(-c2ncnc3c2c(-c2ccccc2)c(-c2ccccc2)n3Cc2ccccc2)[nH]c1=O)c1ccc(Cl)c(Cl)c1 | 1.19% (active)
N#Cc1c(-c2ccc(F)cc2)nc(SCc2ccccc2)nc1N1CCNCC1 | -14.7% (active)
COc1cc(C2CC(c3ccc(Oc4ccc(Cl)cc4)cc3)=NN2c2nc(-c3ccc(Cl)cc3)c(C#N)c(N3CCOCC3)n2)cc(OC)c1OC (configuration not stated) | 102%
C=CCSc1nnc(-c2c(C)nc3sccn23)o1 | 119%
Cn1cc(-c2nc(N)nnc2-c2c[nH]c3ccc(F)cc23)c2cccnc21 | 37.2%
COc1ccc(/C=C/C(=O)c2ccc(S(=O)(=O)NCCNc3nc(Nc4ccc(F)cc4)nc(N(C)C)n3)cc2)cc1 | 17.2%
CCN(CC)c1ccnc(CNCCSC(c2ccccc2)(c2ccccc2)c2ccc(C)cc2)c1 | -52.3% (active)
COc1ccc(C(=O)/C=C/c2ccc(OCc3ccc(F)cc3)c(OC)c2)cc1OC | -5.63% (active)
COc1ccccc1[C@H]1C(C(=O)c2ccc(Cl)cc2)C2(N[C@@H]1c1ccccc1)C(=O)Nc1ccccc12 (some centres not stated) | -29.6% (active)

Compound | growth
CCOC(=O)c1ccc(Nc2nc(NN)nc(-c3ccc(OC)cc3)c2C#N)cc1 | 103%
COc1cc(-c2cc(-c3cccc(OCC(=O)O)c3)[nH]c(=O)c2C#N)cc(OC)c1OC | 80.6%
Cc1cccc(-c2nc(Nc3ccc(C)c(S(N)(=O)=O)c3)c3ccccc3n2)c1 | 26%
C#CCCCNCCNc1ccnc2cc(Cl)ccc12 | 46.8%
COc1cccc(-c2ccnc(/N=C(\N)Nc3ccc(S(=O)(=O)Nc4nc(C)cc(C)n4)cc3)n2)c1 | 91.9%
O=C(Cn1nc(-c2ccccc2)ccc1=O)N/N=C/c1ccc(N2CCOCC2)cc1 | 96.3%
COc1cc(CNC(=O)/C=C/c2ccc3c(c2)OCO3)ccc1OCc1cn(-c2ccc([N+](=O)[O-])cc2)nn1 | 97%
CC[C@]12C=CCN3CC[C@]4(C(=C(C(=O)OC)C1)Nc1cc(OC)c([C@@H]5[C@H]6O[C@H]6[C@@]6(CC)CC(C(=O)OC)=C7Nc8cc(O)ccc8[C@@]78CCN5[C@@H]68)cc14)[C@@H]32 | -44.4% (active)
COc1cc(CNC(=O)C[C@H](C)CCC=C(C)C)ccc1OCc1cn(-c2ccc(Cl)c(Cl)c2)nn1 | 84%
N#C/C(=C/c1ccc([N+](=O)[O-])cc1)c1nnc(NC(=O)c2ccc(-n3c(=O)[nH]c4ccccc4c3=O)cc2)s1 | 99.3%
COc1ccc(-c2nc3cc(C)ccc3n2CC(=O)N=Nc2c(O)[nH]c3ccc(Br)cc23)cc1 | 39.4%
CC(C)Sc1nc(NCCc2c[nH]c3ccccc23)c(C#N)c(-c2ccc(F)cc2)n1 | 27%
O=c1[nH]c2ccccc2cc1CSc1ccc(Nc2nccc(-c3ccc(C(F)(F)F)cc3)n2)cc1 | 69.5%
O=C(N/N=C/c1ccc(-c2ccc(O)cc2)o1)c1[nH]c2ccc(Br)cc2c1-c1ccccc1 | -20.6% (active)
Cn1cc(-c2cc3nc(-c4cn(C)c5ncccc45)cc(N)n3n2)c2ccccc21 | -44.8% (active)
CC(C)(C)c1ccc(OCc2nc3ccccc3n2-c2cccc(N)c2)cc1 | 67.8% and 98.6%
